Experimental findings from the supplement of paper PMC9950053 are described below.

Structures can show the parent of a compound that is named as a salt.

The test relates to Danio rerio larvae (5 dpf). The test is described as follows: habituation (activity change first vs second 5 min of 1-s interval sound, period 17) minus DMSO control (percentage points); higher = larger habituation measure than DMSO larvae. The following applies: 10 µM; exposure time: 3 h pre-incubation + 3 h imaging. Here is the method:
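Wild-type 5 dpf zebrafish larvae (n=48 per drug, 96-well plates, 28.5 °C) were exposed to Tocris FDA-approved library compounds at 10 µM (0.1% DMSO) for 3 h before and 3 h during imaging. Images were taken every 6 s during visual (moving coloured lines) and acoustic stimuli, and larvae were tracked with the DeepLabCut-based Z-LaP Tracker. Each behavioural measure is the treated-group mean minus the DMSO vehicle control mean (n=844), in percentage points. This mapping covers compounds with 4-character plate codes.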
Turning to `CCN(C)C(=O)Oc1cccc([C@H](C)N(C)C)c1` [Rivastigmine tartrate], the habituation was found to be 0.0925. The result for `CC(O)(CS(=O)(=O)c1ccc(F)cc1)C(=O)Nc1ccc(C#N)c(C(F)(F)F)c1` (stereo unspecified) [Bicalutamide] reads -6.13. Regarding `O=c1[nH]c2ccccc2n1C1CCN(CCCC(c2ccc(F)cc2)c2ccc(F)cc2)CC1` [Pimozide], the habituation was -10.2. The result for `N[C@@H]1C[C@H]1c1ccccc1` [Tranylcypromine hydrochloride] reads -2.8. The result for `COc1cc2c(cc1OC)C1CC(=O)C(CC(C)C)CN1CC2` (stereo unspecified) [Tetrabenazine] reads 0.576.

As for `C=C1C[C@@H]2[C@H](CC[C@]3(C)C(=O)CC[C@@H]23)[C@@]2(C)C=CC(=O)C=C12` [Exemestane], the habituation was -2.71. The result for `Cc1cccc([C@H](C)c2c[nH]cn2)c1C` [Dexmedetomidine hydrochloride] reads -10.4; that for `CC(C)C[C@H]1C(=O)N2CCC[C@H]2[C@]2(O)O[C@](NC(=O)[C@@H]3C=C4c5cccc6[nH]c(Br)c(c56)C[C@H]4N(C)C3)(C(C)C)C(=O)N12` [Bromocriptine mesylate], -1.05. In the case of `CN1C[C@H](C(=O)N[C@]2(C)O[C@@]3(O)[C@@H]4CCCN4C(=O)[C@H](Cc4ccccc4)N3C2=O)C[C@@H]2c3cccc4[nH]cc(c34)C[C@H]21` [Dihydroergotamine mesylate], the habituation is 2.38.

For the compound `C=CCN1C[C@H](C(=O)N(CCCN(C)C)C(=O)NCC)C[C@@H]2c3cccc4[nH]cc(c34)C[C@H]21` [Cabergoline], the habituation amounted to 5.7. `CC[C@@H](C(N)=O)N1CCCC1=O` [Levetiracetam]: the habituation is -2.
